Test results: PubChem BioAssay (EPA / NIEHS)
Several values for one entry are separate records, joined by “and”; a condition that tells them apart may be missing. Equal entries are not always repeated. Inconclusive results are not listed. The source holds several records for some structures; these can differ, active in one and inactive in another. Activity calls are given as the source filed them. How the source made its calls, unless noted: active means hit-call score of the fitted dose curve at least 0.9, where 1 is the maximum; inactive means score below 0.9.

Columns and labels:
[1] = ATG_M_06_TRANS: Attagene TRANS-FACTORIAL HepG2 Assay for M06 Transcription Factor (Internal Marker) (AID 2282983; active means hit-call score of the fitted dose curve at least 0.9, where 1 is the maximum;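 further: reporter transcript level by RT-PCR then capillary electrophoresis fluorescence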); details: HepG2 Attagene TRANS M06 internal marker reporter
Outline: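 Read-out: fluorescent reporter cDNA fragments resolved by capillary electrophoresis after RT-PCR and HpaI cut. Source cells were HepG2 carrying transfected multi-reporter GAL4 constructs, dosed 24 h. Increase over DMSO control analysed.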

[2] = ATG_M_32_TRANS: Attagene TRANS-FACTORIAL HepG2 Assay for M32 Transcription Factor (Internal Marker) (AID 2282984; active means hit-call score of the fitted dose curve at least 0.9, where 1 is the maximum;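 further: transcript level of a background control reporter unit measured by RT-PCR and capillary electrophoresis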); details: HepG2 Attagene TRANS M32 internal marker reporter
Outline: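 Cell-based TRANS-format assay in HepG2: exogenous chimeric GAL4 reporter units transiently expressed, compounds applied 24 h. Reporter mRNA detected by RT-PCR plus capillary electrophoresis; this readout is an internal background marker.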

[3] = target: Nuclear receptor subfamily 4 group A member 2 (Homo sapiens) (UniProt P43354); experiment: ATG_NURR1_TRANS: Attagene TRANS-FACTORIAL HepG2 Assay for human Nuclear Receptor Related Protein 1 (NURR1) (AID 2282985; active means hit-call score of the fitted dose curve at least 0.9, where 1 is the maximum); details: HepG2 Attagene TRANS reporter, mRNA readout
Nuclear receptor subfamily 4 group A member 2 (Homo sapiens), sequence (P43354 whole entry, looked up, the tested form may be a part): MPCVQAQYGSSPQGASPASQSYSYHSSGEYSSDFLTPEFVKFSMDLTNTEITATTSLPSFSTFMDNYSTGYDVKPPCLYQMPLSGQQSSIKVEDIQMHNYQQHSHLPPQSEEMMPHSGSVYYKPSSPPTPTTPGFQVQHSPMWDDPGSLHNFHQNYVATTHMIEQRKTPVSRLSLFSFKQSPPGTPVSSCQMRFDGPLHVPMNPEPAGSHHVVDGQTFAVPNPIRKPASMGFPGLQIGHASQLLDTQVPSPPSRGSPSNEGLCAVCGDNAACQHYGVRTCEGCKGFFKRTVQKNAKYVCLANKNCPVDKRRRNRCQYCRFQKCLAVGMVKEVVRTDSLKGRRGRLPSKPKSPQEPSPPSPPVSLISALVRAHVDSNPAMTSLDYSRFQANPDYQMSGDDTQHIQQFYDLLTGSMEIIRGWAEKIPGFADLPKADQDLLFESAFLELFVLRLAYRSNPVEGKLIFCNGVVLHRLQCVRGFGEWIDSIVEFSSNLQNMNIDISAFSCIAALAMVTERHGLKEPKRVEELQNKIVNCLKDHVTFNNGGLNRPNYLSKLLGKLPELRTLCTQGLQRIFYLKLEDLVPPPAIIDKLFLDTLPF
Outline: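 Measures transcriptional activation by an exogenous NR-Gal4 chimera in transfected HepG2 liver cells. After 24 h, reporter RNA is reverse-transcribed, amplified and resolved by capillary electrophoresis; DMSO defines baseline.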

[4] = ATG_NFI_CIS: Attagene CIS-FACTORIAL HepG2 Assay for human Nuclear Factor I (NFI) (AID 2282989); details: HepG2 cis-regulatory reporter, NFI response element transcription; actives raise or lower the signal
Outline: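 Cells: human liver HepG2, transiently transfected with promoter-regulated reporter transcription units. Exposure 24 h. Detection: fluorescent RT-PCR products separated by capillary electrophoresis, normalised to DMSO negative control.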

[5] = target: Myc proto-oncogene protein (Homo sapiens) (UniProt P01106); experiment: ATG_Myc_CIS: Attagene CIS-FACTORIAL HepG2 Assay for human Myelocytomatosis (Myc) Proto-Oncogene Transcription Factor (AID 2282990); details: HepG2, Attagene cis-reporter transcription factor activity; actives raise or lower the signal
Myc proto-oncogene protein (Homo sapiens), sequence (P01106 whole entry, looked up): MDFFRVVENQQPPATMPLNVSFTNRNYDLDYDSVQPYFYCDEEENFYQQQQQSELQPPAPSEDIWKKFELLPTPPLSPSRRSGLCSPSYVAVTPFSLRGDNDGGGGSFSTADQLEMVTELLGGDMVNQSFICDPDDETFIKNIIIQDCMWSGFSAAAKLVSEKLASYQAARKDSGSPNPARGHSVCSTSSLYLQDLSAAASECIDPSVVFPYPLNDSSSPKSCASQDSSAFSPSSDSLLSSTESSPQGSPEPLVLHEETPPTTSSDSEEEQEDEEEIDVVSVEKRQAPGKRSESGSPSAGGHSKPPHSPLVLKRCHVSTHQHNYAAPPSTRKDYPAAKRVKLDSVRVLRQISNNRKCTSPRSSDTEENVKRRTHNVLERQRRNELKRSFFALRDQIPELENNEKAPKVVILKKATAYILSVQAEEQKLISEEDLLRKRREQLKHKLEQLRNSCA
Outline: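 HepG2, transient MRTU transfection (cis promoters, endogenous TFs); 24 h dosing; TriZol RNA → oligo(dT) RT → PCR → 6-FAM primer extension → HpaI cut → CE. Bidirectional fit vs DMSO.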

[6] = ATG_NF_kB_CIS: Attagene CIS-FACTORIAL HepG2 Assay for human Nuclear Factor Kappa B (NF-kB) (AID 2282991); details: HepG2 Attagene cis-factorial NF-kB reporter mRNA; actives raise or lower the signal
Outline: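 After 24 h compound incubation, transfected HepG2 cells yield total RNA; reporter cDNA is PCR-amplified, end-labelled with 6-FAM, HpaI-digested and analysed on a genetic analyser. Endogenous factor activity, DMSO-referenced bidirectional fit.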

[7] = ATG_NRF2_ARE_CIS: Attagene CIS-FACTORIAL HepG2 Assay for human Nuclear Factor Erythroid 2 Related Factor 2 (NFR2) response to Antioxidant Response Elements (ARE) (AID 2282992); details: HepG2 Attagene ARE/NRF2 reporter, transcription factor activity; actives raise or lower the signal;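 on AC50: reporter mRNA level measured by RT-PCR and capillary electrophoresis fluorescence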
Outline: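 Endogenous transcription factor activity in human liver HepG2 cells is tracked via a cis-element-driven reporter within a multiplexed set. mRNA induction is read by RT-PCR and capillary electrophoresis after 24 h, with DMSO as baseline.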

[8] = ATG_Oct_MLP_CIS: Attagene CIS-FACTORIAL HepG2 Assay for human Octamer-Binding Transcription Factor (Oct) (AID 2282993); details: HepG2 Attagene cis-factorial Oct reporter, mRNA; actives raise or lower the signal
Outline: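 HepG2, transient MRTU transfection, cis promoter elements; 24 h dosing; RT-PCR/CE fluorescence read-out of reporter mRNA; fit both directions vs DMSO.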

[9] = target: Cellular tumor antigen p53 (Homo sapiens) (UniProt P04637); experiment: ATG_p53_CIS: Attagene CIS-FACTORIAL HepG2 Assay for human p53 Transcription Factor (AID 2282994); details: HepG2 p53 cis-element reporter, Attagene mRNA; actives raise or lower the signal
Cellular tumor antigen p53 (Homo sapiens), sequence (P04637 whole entry, looked up, the tested form may be a part): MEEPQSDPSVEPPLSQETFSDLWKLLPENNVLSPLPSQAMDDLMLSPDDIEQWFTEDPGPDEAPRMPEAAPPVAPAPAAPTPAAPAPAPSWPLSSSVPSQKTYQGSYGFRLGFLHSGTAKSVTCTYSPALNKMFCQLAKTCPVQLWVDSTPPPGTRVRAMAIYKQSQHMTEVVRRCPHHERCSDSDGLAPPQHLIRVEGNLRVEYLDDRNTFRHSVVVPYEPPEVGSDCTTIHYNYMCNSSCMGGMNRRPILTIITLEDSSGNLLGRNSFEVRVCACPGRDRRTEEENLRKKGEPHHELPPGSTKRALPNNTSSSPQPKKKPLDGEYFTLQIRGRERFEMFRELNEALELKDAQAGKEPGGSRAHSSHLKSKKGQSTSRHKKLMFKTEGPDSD
Outline: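 Steps: transfect HepG2 with multiplexed cis reporter constructs; dose chemicals 24 h; extract RNA, reverse-transcribe, PCR-amplify reporter sequences; FAM-label, HpaI-digest, resolve fragments by CE. Activity fitted both directions relative to DMSO.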

[10] = BSK_3C_TissueFactor: BioMAP Diversity Plus: 3C Assay for Tissue Factor Biomarker Activity (AID 2282997); details: BioMAP 3C HUVEC, tissue factor biomarker readout; actives raise or lower the signal
Outline: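 HUVEC, 3C system, 24 h post-dose; Tissue Factor by ELISA; bidirectional fit vs DMSO baseline.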

[11] = BSK_3C_uPAR: BioMAP Diversity Plus: 3C Assay for Urokinase-type plasminogen activator receptor (uPAR) Biomarker Activity (AID 2282998); details: BioMAP 3C HUVEC, uPAR biomarker ELISA; actives raise or lower the signal
Outline: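 A multiplexed primary-cell system built on human umbilical vein endothelium was used, with chemical present for 24 h before reading. Cell-surface uPAR was detected by ELISA; signal change in either direction counted against DMSO.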

[12] = target: human Peroxisome Proliferator-activated Receptor delta (PPARd), PPARD (gene 5467) (UniProt Q03181); experiment: ATG_PPARd_TRANS: Attagene TRANS-FACTORIAL HepG2 Assay for human Peroxisome Proliferator-activated Receptor delta (PPARd) (AID 2283002; active means hit-call score of the fitted dose curve at least 0.9, where 1 is the maximum)
human Peroxisome Proliferator-activated Receptor delta (PPARd), PPARD (gene 5467), sequence (Q03181 whole entry, looked up, the tested form may be a part): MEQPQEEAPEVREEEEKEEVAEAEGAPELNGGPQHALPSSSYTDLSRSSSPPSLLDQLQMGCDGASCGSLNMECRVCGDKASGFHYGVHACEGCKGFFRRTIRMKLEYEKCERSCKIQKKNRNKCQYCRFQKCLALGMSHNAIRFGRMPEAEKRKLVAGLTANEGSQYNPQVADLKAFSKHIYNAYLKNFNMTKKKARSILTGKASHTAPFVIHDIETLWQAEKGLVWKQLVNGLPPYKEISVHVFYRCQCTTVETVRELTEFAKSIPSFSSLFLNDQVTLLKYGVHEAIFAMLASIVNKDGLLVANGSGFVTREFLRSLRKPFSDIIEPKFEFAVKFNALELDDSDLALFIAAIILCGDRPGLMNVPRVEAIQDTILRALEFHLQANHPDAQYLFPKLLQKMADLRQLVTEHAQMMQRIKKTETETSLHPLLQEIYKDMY
Outline: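 Transient HepG2 transfection (multiple GAL4-UAS RTUs, chimeric receptor-Gal4); 24 h dosing; total RNA → oligo(dT) RT → PCR → 6-FAM primer extension → HpaI cut → CE. Positive direction vs DMSO.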

[13] = read-out: Intercellular Adhesion Molecule 1 (ICAM1), ICAM1 (gene 3383); experiment: BSK_3C_ICAM1: BioMAP Diversity Plus: 3C Assay for Intercellular Adhesion Molecule 1 (ICAM1) Biomarker Activity (AID 2283003); details: primary human endothelial cells (HUVEC); actives raise or lower the signal
Outline: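 ELISA read-out of ICAM-1; HUVEC (primary human), 3C system, 24 h post-dosing; bidirectional fit vs DMSO baseline.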

[14] = target: human Retinoic Acid Receptor beta (RARb), RARB (gene 5915) (UniProt P10826); experiment: ATG_RARb_TRANS: Attagene TRANS-FACTORIAL HepG2 Assay for human Retinoic Acid Receptor beta (AID 2283004; active means hit-call score of the fitted dose curve at least 0.9, where 1 is the maximum)
human Retinoic Acid Receptor beta (RARb), RARB (gene 5915), sequence (P10826 whole entry, looked up, the tested form may be a part): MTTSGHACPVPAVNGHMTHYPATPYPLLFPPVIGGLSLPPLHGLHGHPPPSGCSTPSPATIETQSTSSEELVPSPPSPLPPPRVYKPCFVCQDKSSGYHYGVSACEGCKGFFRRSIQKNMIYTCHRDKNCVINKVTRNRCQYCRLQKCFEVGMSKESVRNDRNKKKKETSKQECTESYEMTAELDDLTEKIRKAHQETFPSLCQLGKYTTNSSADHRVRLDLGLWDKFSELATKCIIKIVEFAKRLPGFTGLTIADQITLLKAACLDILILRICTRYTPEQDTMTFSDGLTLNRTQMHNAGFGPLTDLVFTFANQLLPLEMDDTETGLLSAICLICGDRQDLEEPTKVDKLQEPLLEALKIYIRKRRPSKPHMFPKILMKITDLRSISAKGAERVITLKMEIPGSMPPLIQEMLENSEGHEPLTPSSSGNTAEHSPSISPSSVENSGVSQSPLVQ
Outline: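 Readout is reporter mRNA induction: RNA reverse-transcribed, PCR-amplified, FAM-labelled, HpaI-cut and resolved by capillary electrophoresis. Transiently transfected HepG2 cells carrying exogenous NR–Gal4 chimeras were dosed for 24 h; activity fitted upward relative to DMSO.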

[15] = target: Transcriptional activator Myb (Homo sapiens) (UniProt P10242); experiment: ATG_Myb_CIS: Attagene CIS-FACTORIAL HepG2 Assay for human Myeloblastosis (Myb) Proto-Oncogene Transcription Factor (AID 2282986); details: HepG2 Attagene CIS-FACTORIAL Myb reporter transcription; actives raise or lower the signal
Transcriptional activator Myb (Homo sapiens), sequence (P10242 whole entry, looked up): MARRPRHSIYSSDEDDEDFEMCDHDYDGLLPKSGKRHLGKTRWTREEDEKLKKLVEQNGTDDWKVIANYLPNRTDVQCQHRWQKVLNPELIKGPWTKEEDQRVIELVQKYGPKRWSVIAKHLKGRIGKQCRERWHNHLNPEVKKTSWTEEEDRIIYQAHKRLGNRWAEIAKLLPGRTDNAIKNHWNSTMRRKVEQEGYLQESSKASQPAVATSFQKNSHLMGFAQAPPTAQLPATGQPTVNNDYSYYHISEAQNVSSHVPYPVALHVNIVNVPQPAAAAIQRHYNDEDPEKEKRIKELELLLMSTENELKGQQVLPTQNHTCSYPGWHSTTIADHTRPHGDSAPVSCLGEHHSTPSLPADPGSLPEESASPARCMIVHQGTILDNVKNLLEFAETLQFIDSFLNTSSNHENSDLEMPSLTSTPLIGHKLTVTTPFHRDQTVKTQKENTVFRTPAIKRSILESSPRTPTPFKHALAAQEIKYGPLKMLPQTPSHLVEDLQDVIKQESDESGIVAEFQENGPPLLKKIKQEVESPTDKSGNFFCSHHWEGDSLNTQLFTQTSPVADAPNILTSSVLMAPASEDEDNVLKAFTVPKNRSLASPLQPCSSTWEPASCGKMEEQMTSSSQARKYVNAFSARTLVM
Outline: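 Multiplexed cis-reporter system in HepG2: transient transfection, 24 h treatment, mRNA readout by RT-PCR and capillary electrophoresis. Both increases and decreases are scored versus DMSO negative control.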

[16] = target: Nuclear respiratory factor 1 (Homo sapiens) (UniProt Q16656); experiment: ATG_NRF1_CIS: Attagene CIS-FACTORIAL HepG2 Assay for human Nuclear Respiratory Factor 1 (NRF1) Orphan Gene (AID 2282987); details: HepG2 NRF1 cis-element reporter, Attagene multiplex; actives raise or lower the signal
Nuclear respiratory factor 1 (Homo sapiens), sequence (Q16656 whole entry, looked up): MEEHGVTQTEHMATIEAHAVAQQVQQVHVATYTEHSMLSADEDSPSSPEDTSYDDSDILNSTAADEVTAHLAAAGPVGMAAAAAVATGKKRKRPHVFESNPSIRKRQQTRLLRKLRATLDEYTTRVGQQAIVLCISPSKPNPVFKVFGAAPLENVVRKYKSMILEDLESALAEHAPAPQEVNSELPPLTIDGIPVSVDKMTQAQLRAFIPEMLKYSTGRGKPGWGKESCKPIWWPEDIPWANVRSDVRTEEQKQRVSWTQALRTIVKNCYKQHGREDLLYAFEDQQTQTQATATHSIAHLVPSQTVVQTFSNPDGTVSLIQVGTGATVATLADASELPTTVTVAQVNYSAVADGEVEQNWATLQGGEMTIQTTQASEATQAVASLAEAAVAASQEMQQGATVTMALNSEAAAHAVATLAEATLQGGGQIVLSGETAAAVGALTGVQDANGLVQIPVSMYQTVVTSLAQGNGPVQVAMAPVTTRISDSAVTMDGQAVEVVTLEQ
Outline: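 Endogenous factor activity was captured via cis-element-driven reporter transcripts in HepG2 cells. Following 24 h chemical treatment, transcripts were quantified by RT-PCR and capillary electrophoresis.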

[17] = BSK_3C_VCAM1: BioMAP Diversity Plus: 3C Assay for Vascular cell adhesion molecule 1 (VCAM1) Biomarker Activity (AID 2282999); details: BioMAP 3C HUVEC, VCAM1 ELISA, cytokine-stimulated; actives raise or lower the signal
Outline: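 Activity fitted in both directions relative to DMSO, with ELISA measurement of the surface marker on primary HUVEC (3C) at 24 h post-treatment; parallel SRB staining (0.1% SRB, TCA-fixed, 560 nm) flagged overt cytotoxicity.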

[18] = target: human Peroxisome Proliferator-activated Receptor alpha (PPARa), PPARA (gene 5465) (UniProt Q07869); experiment: ATG_PPARa_TRANS: Attagene TRANS-FACTORIAL HepG2 Assay for human Peroxisome Proliferator-activated Receptor alpha (PPARa) (AID 2283001; active means hit-call score of the fitted dose curve at least 0.9, where 1 is the maximum)
human Peroxisome Proliferator-activated Receptor alpha (PPARa), PPARA (gene 5465), sequence (Q07869 whole entry, looked up, the tested form may be a part): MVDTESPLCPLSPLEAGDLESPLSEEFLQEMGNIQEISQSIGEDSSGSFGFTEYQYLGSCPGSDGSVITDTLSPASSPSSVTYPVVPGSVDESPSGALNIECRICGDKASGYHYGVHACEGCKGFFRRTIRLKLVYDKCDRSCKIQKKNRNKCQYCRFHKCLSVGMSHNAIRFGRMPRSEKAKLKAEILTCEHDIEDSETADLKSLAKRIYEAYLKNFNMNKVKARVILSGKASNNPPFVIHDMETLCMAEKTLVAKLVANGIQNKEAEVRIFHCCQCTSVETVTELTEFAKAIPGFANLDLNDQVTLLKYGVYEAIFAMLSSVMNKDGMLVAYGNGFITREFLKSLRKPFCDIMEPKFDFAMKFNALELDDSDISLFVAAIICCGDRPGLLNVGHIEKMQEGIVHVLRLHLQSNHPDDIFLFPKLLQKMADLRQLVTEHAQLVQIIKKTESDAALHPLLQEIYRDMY
Outline: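 Transfected HepG2 cells treated with test chemical for 24 h. RNA isolated, reverse-transcribed with oligo(dT), PCR-amplified, FAM-labelled and HpaI-digested. Fragments sized by capillary electrophoresis; gain-of-signal fit relative to DMSO.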

Measured: AC50

O=C1C2(Cl)C3(Cl)C4(Cl)C(Cl)(Cl)C5(Cl)C3(Cl)C1(Cl)C5(Cl)C24Cl (stereo unspecified)
active: [3] 18.9 µM | [4] 17.2 µM | [6] 16.5 µM | [7] 6.04 µM | [8] 16.7 µM | [10] 7.03 µM | [11] 7.28 µM | [13] 10.8 µM
inactive: [1] | [2] | [3] | [4] | [5] | [6] | [7] | [8] | [9] | [12] | [14]

CCC(C)c1cccc(C(C)CC)c1O (stereo unspecified)
active: [3] 33.4 µM | [7] 18 µM
not listed: [10] | [11] | [13] | [17] | [18]
inactive: all other assays above

C[C@@H]1C[C@@H]([C@H](O)CC2CC(=O)NC(=O)C2)C(=O)[C@@H](C)C1
inactive: [1] | [2] | [3] | [15] | [16] | [4] | [5] | [8] | [9] | [18]
active: [6] 17.9 µM [middle of 4 runs] | [8] 24.1 µM and 25.4 µM | [9] 1.24 µM and 2.34 µM and 1.67 µM | [10] 2.05 µM | [11] 5.3 µM | [17] 12.4 µM | [13] 12.5 µM

COc1ccc(C=O)cc1OC
not listed: [6] | [10] | [11] | [12] | [13] | [14] | [17]
inactive: all other assays above

COC(=O)Cc1ccccc1
not listed: [6] | [12] | [14] | [15] | [16] | [17]
inactive: all other assays above

ClCc1cccnc1
active: [4] 60.8 µM | [7] 27.9 µM | [8] 50.9 µM
inactive: [1] | [2] | [3] | [15] | [6] | [9] | [12]

CN(CCCC(=O)c1cccnc1)N=O
not listed: [3] | [10] | [11] | [13] | [14] | [16] | [17]
inactive: all other assays above

O=C(O)C(Cl)(Cl)Cl
not listed: [6] | [12] | [17]
inactive: all other assays above

N#CN=C(N)N
not listed: [10] | [11] | [13] | [14] | [17]
inactive: all other assays above
